From PubChem BioAssay (NCATS)
Values joined by “and” are separate entries in the source; they are usually repeats but may differ in a detail not shown here. Equal values may be shown once. Inconclusive results are not listed. Unmarked numbers belong to inactive results. Active and inactive are the calls of the source. Calls come from the whole dose curve; as a rule, active = well fitted inhibition curve with a large enough effect; inconclusive = small, poorly fitted or top-dose-only effect; inactive = flat fitted curve, though single readings scatter.

tested on: not listed separately; test: qHTS profiling for inhibitors of Plasmodium falciparum proliferation (AID 504749); note: nearly all actives have a fitted effect of over 60% in size;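 for activity, negative = inhibition: 0% = DMSO vehicle and full inhibition = artemisinin control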; conditions: P. falciparum in erythrocytes, SYBR Green DNA, 72 h; at 28.7 µM (top of the series); parasite line B
In short: (§1)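 Quantitative HTS: compounds pinned into medium, infected erythrocytes added (0.3% parasitemia, 2.5% hematocrit), 72 h culture at 37 C under 5% CO2. Saponin/Triton lysis with SYBR Green I, overnight RT, then fluorescence read.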
Potency is the fitted concentration of half-maximal effect.

Row | SMILES | activity, negative = inhibition
1 | NC(N)=NC(N)=NCCc1ccccc1 | -17%
2 | CNNCc1ccc(C(=O)NC(C)C)cc1 | -2.63%
3 | CCOC(=O)c1ccc(C#Cc2ccc3c(c2)C(C)(C)CCS3)nc1 | -14.4%
4 | O=c1cc(O)c(Cl)c[nH]1 | 8.72%
5 | CCn1cc(C(=O)O)c(=O)c2cc(F)c(N3CCN(C)CC3)cc21 | -21.5%
6 | CC(C)NCC(O)c1ccc(NS(C)(=O)=O)cc1 (stereo not drawn) | 9.61% and 12.6%
7 | CC(=O)Oc1ccccc1C(=O)Nc1ncc([N+](=O)[O-])s1 | 8%
8 | CC[C@H](C)C(=O)O[C@H]1C[C@@H](C)C=C2C=C[C@H](C)[C@H](CC[C@@H]3C[C@@H](O)CC(=O)O3)[C@H]21 | -31.4%
9 | CC(C)OC(=O)C(C(=O)OC(C)C)=C1SC=CS1 | 16.3%
10 | O=S(=O)(O)CCS | 5.78%
11 | Cc1nnc(NS(=O)(=O)c2ccc(N)cc2)s1 | 11.3%
12 | CNC1CCCN(c2c(F)cc3c(=O)c(C(=O)O)cn(C4CC4)c3c2OC)C1 (stereo not drawn) | 5%
13 | S=P(N1CC1)(N1CC1)N1CC1 | -0.221%
14 | CCCc1nc(C)c2c(=O)[nH]c(-c3cc(S(=O)(=O)N4CCN(CC)CC4)ccc3OCC)nn12 | -10.2%
15 | CC1=CC(=O)c2ccccc2C1=O | -23%
16 | Nc1nc(N)c2nc(CNc3ccc(C(=O)NC(CCC(=O)O)C(=O)O)cc3)cnc2n1 (stereo not drawn) | -5.01%
17 | Nc1nc(N)nc(-c2cc(Cl)ccc2Cl)n1 | -1.76%
18 | COc1ccc(-c2ccc3cc(C(=O)O)ccc3c2)cc1C12CC3CC(CC(C3)C1)C2 | 6.13%
19 | NCCCC(O)(P(=O)(O)O)P(=O)(O)O | 1.25%
20 | CCc1cc(C(N)=S)ccn1 | 3.61%

same assay, conditions: P. falciparum in erythrocytes, SYBR Green DNA, 72 h; parasite line A

Row | SMILES | Potency
21 | COc1cc(NCc2ccc3nc(N)nc(N)c3c2C)cc(OC)c1OC | 3.5 nM (active)
22 | COc1cc2c(Nc3ccc(Br)cc3F)ncnc2cc1OCC1CCN(C)CC1 | 1780 nM (active)
23 | N=C(N)c1ccc(OCCCCCOc2ccc(C(=N)N)cc2)cc1 | 1000 nM (active)
24 | COc1cc([C@@H]2c3cc4c(cc3[C@H](O)[C@H]3COC(=O)[C@H]23)OCO4)cc(OC)c1OC | 8910 nM (active)

same assay, conditions: P. falciparum in erythrocytes, SYBR Green DNA, 72 h; parasite line B

Row | SMILES | Potency
25 | C[C@@H](NCCCc1cccc(C(F)(F)F)c1)c1cccc2ccccc12 | 5620 nM (active)
26 | COc1cc(NCc2ccc3nc(N)nc(N)c3c2C)cc(OC)c1OC | 7.1 nM (active)
27 | C1CCC(C(CC2CCCCN2)C2CCCCC2)CC1 (stereo not drawn) | 8910 nM (active)
28 | COc1cc2c(Nc3ccc(Br)cc3F)ncnc2cc1OCC1CCN(C)CC1 | 1000 nM (active)
29 | N=C(N)c1ccc(OCCCCCOc2ccc(C(=N)N)cc2)cc1 | 2240 nM (active)
30 | COc1cc([C@@H]2c3cc4c(cc3[C@H](O)[C@H]3COC(=O)[C@H]23)OCO4)cc(OC)c1OC | 8910 nM (active)

tested on: 3D7; test: as above; conditions: P. falciparum in erythrocytes, SYBR Green DNA, 72 h; series mostly up to 28.7 µM
In short: as §1

Row | SMILES | Potency
31 | C[C@@H](NCCCc1cccc(C(F)(F)F)c1)c1cccc2ccccc12 | 11200 nM (active)
32 | COc1cc(NCc2ccc3nc(N)nc(N)c3c2C)cc(OC)c1OC | 6.3 nM (active)
33 | NC(N)=NC(N)=NCCc1ccccc1 | inactive
34 | CNNCc1ccc(C(=O)NC(C)C)cc1 | inactive
35 | OC(Cn1cncn1)(Cn1cncn1)c1ccc(F)cc1F | inactive
36 | CCOC(=O)c1ccc(C#Cc2ccc3c(c2)C(C)(C)CCS3)nc1 | inactive
37 | O=c1cc(O)c(Cl)c[nH]1 | inactive
38 | C1CCC(C(CC2CCCCN2)C2CCCCC2)CC1 (stereo not drawn) | 7940 nM (active)
39 | CCn1cc(C(=O)O)c(=O)c2cc(F)c(N3CCN(C)CC3)cc21 | inactive
40 | CC(C)NCC(O)c1ccc(NS(C)(=O)=O)cc1 (stereo not drawn) | inactive
41 | Cc1cccc(N(C)C(=S)Oc2ccc3ccccc3c2)c1 | inactive
42 | CC[C@H](C)C(=O)O[C@H]1C[C@@H](C)C=C2C=C[C@H](C)[C@H](CC[C@@H]3C[C@@H](O)CC(=O)O3)[C@H]21 | inactive
43 | CC(C)OC(=O)C(C(=O)OC(C)C)=C1SC=CS1 | inactive
44 | O=S(=O)(O)CCS | inactive
45 | Cc1nnc(NS(=O)(=O)c2ccc(N)cc2)s1 | inactive
46 | CNC1CCCN(c2c(F)cc3c(=O)c(C(=O)O)cn(C4CC4)c3c2OC)C1 (stereo not drawn) | inactive
47 | S=P(N1CC1)(N1CC1)N1CC1 | inactive

Row | SMILES | Potency
48 | COc1cc2c(Nc3ccc(Br)cc3F)ncnc2cc1OCC1CCN(C)CC1 | 2510 nM (active)
49 | O=c1oc2c(O)c(O)cc3c(=O)oc4c(O)c(O)cc1c4c23 | 1000 nM (active)
50 | N=C(N)c1ccc(OCCCCCOc2ccc(C(=N)N)cc2)cc1 | 1580 nM (active)
51 | O=C(O)c1cn(C2CC2)c2cc(N3CCNCC3)c(F)cc2c1=O | inactive
52 | CCCc1nc(C)c2c(=O)[nH]c(-c3cc(S(=O)(=O)N4CCN(CC)CC4)ccc3OCC)nn12 | inactive
53 | COc1cc([C@@H]2c3cc4c(cc3[C@H](O)[C@H]3COC(=O)[C@H]23)OCO4)cc(OC)c1OC | 2240 nM (active)
54 | CC1=CC(=O)c2ccccc2C1=O | 7080 nM (active)
55 | Nc1[nH]c(=O)ncc1F | inactive
56 | Nc1nc(N)c2nc(CNc3ccc(C(=O)NC(CCC(=O)O)C(=O)O)cc3)cnc2n1 (stereo not drawn) | inactive
57 | COC(=O)Nc1nc2ccc(C(=O)c3ccccc3)cc2[nH]1 | inactive
58 | Nc1nc(N)nc(-c2cc(Cl)ccc2Cl)n1 | inactive
59 | CC(C)(Sc1cc(C(C)(C)C)c(O)c(C(C)(C)C)c1)Sc1cc(C(C)(C)C)c(O)c(C(C)(C)C)c1 | 3550 nM (active)
60 | COc1ccc(-c2ccc3cc(C(=O)O)ccc3c2)cc1C12CC3CC(CC(C3)C1)C2 | inactive
61 | NCCCC(O)(P(=O)(O)O)P(=O)(O)O | inactive
62 | COC(=O)Nc1nc2ccc(Sc3ccccc3)cc2[nH]1 | inactive
63 | CCc1cc(C(N)=S)ccn1 | inactive
